Reference: ChEMBL document CHEMBL3988442, “University of Dundee, Small-Polar-MMV Screening Library” (2021)
For some of these results: Results with a measured potency or affinity are listed apart.

Experiments:
Parameters in all cases: scale not given: direction of the effect not stated beside the values
[1] = biological target: Protein translocase subunit SecA (Escherichia coli (strain K12)) (UniProt P10408); assay: Assay to Identify E. coli SecA ATPase Inhibitors; type: functional; conditions: 30 µM
Chain of Protein translocase subunit SecA (Escherichia coli (strain K12)) (P10408 whole entry): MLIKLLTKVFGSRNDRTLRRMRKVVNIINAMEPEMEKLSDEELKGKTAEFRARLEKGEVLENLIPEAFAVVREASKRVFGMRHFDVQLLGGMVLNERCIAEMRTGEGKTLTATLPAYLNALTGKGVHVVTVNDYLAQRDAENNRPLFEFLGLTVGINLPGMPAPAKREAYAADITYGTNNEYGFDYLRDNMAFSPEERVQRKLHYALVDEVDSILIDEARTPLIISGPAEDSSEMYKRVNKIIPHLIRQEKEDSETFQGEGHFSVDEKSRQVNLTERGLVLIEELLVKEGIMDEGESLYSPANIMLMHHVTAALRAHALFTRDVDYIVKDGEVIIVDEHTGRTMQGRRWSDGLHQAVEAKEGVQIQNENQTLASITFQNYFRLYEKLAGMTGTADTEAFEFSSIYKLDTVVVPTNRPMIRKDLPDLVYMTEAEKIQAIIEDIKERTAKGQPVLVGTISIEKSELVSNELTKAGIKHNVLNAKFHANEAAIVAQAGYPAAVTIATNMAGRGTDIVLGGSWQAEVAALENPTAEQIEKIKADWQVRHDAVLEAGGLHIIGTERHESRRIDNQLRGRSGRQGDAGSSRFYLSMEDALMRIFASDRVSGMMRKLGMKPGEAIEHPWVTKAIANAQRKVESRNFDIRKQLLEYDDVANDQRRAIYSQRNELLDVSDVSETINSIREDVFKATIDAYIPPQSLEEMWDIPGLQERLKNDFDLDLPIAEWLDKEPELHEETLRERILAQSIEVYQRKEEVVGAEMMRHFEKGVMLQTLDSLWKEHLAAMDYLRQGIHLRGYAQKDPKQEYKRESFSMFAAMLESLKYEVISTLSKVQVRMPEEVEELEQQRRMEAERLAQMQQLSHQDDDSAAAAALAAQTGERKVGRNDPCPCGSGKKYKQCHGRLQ

[2] = biological target: T1, Ubiquitin-activating enzyme e1, putative (Leishmania donovani (strain BPK282A1)) (UniProt E9BSI1); assay: Leishmania donovani Ubiquitin Activating Enzyme (LdE1); type: functional; conditions: 30 µM
T1 sequence (whole entry): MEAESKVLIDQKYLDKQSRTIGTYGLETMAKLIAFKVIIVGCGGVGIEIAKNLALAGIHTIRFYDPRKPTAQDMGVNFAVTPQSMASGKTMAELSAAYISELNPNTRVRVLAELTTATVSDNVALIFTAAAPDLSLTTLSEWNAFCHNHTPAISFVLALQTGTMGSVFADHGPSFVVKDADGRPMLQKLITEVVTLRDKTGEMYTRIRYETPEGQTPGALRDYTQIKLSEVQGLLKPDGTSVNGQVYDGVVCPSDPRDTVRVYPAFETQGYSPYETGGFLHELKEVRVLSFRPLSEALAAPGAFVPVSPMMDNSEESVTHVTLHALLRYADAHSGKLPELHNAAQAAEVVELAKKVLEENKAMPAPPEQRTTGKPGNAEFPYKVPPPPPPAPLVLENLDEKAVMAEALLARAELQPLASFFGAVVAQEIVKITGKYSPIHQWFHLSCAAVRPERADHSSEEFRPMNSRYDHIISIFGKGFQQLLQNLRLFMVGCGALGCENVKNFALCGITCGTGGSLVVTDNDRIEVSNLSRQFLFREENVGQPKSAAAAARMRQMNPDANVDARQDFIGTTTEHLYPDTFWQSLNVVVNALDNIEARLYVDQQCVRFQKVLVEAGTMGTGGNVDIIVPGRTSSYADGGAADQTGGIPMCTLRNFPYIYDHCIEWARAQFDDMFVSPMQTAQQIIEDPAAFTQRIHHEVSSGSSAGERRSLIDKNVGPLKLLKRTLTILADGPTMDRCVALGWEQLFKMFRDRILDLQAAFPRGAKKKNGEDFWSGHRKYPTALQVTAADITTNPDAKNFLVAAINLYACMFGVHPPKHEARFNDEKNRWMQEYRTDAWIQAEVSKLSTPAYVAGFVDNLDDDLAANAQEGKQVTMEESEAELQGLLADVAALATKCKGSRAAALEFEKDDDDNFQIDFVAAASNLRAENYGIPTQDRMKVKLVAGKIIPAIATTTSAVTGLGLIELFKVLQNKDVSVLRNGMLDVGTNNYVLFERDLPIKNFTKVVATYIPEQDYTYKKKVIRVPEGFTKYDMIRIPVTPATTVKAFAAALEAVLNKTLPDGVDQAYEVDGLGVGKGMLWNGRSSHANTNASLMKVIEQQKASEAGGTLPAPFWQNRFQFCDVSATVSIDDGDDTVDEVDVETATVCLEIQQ

[3] = biological target: AMP-activated protein kinase, AMPK (Homo sapiens) (UniProt P54646+O43741+P54619+Q9UGJ0+Q9Y478+Q13131+Q9UGI9); assay: AMP-dependent Kinase enzyme assay. An in vitro enzyme assay that detects ADP turnover that is directly proportional to AMPK activity. This uses naive AMPK that is activated during the assay with MK-8722; type: functional; conditions: 30 µM
[4] = biological target: Sialic acid-binding Ig-like lectin 9 (Homo sapiens) (UniProt Q9Y336); assay: Hs-Siglec9 ALPHAscreen SOP 20170721; conditions: 10 µM
Chain of Sialic acid-binding Ig-like lectin 9 (Homo sapiens) (Q9Y336 whole entry): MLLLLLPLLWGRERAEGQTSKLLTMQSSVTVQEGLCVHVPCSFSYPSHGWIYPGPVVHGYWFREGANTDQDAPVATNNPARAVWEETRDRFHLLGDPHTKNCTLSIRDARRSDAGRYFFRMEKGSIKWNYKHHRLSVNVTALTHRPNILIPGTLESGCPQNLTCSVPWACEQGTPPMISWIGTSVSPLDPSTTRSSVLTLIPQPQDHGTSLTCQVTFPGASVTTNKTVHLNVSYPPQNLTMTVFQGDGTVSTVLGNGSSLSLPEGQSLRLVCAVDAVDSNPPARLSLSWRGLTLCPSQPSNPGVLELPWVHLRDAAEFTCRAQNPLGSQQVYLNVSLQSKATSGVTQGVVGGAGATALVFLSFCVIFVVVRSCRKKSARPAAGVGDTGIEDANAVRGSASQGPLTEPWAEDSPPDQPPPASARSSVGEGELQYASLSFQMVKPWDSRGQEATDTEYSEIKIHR

Trypanosoma cruzi = assay: Trypanosoma cruzi phosphomannomutase and mannose-1-phosphate guanylyltransferase assay; type: functional; conditions: 10 µM
[5] = biological target: T2, Arginase-2, mitochondrial (Homo sapiens) (UniProt P78540); assay: in vitro enzyme assay to detect the production of urea directly proportional to the activity of Arginase II; type: functional; conditions: 33.3 µM; note: in the data most compounds retested in dose-response had high values
T2 sequence (whole entry): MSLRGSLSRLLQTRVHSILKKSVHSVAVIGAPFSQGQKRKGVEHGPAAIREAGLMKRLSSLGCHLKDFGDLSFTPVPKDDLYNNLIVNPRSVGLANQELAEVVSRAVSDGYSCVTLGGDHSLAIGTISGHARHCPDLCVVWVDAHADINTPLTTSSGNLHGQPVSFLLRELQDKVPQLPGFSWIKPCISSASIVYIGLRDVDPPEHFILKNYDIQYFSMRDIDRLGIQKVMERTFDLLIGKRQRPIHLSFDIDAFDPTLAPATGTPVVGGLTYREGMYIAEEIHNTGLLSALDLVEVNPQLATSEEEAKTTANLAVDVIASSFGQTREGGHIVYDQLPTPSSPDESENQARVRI

[6] = biological target: T3, Proteasome subunit beta (Trypanosoma cruzi) (UniProt O96673); assay: Trypanosoma cruzi proteasome chymotrypsin-like activity (TcProtChymo) assay.; note: in the data most compounds retested in dose-response had high values; type: functional; conditions: 9.37 µM
T3 sequence (whole entry): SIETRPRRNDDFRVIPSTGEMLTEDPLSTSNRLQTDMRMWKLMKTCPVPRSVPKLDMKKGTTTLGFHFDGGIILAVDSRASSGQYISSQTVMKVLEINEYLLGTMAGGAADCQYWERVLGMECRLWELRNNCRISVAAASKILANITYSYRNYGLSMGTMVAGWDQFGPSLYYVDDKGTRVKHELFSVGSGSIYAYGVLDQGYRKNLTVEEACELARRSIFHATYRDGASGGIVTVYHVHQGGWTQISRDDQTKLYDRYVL

Homo sapiens = organism: Homo sapiens; assay: To identify inhibition of the IFN signalling (Jak-Stat) pathway via expression of an eGFP reporter gene under the control of an IFN-stimulated response element (ISRE) containing MxA promoter.; type: functional; conditions: 30 µM
[7] = biological target: T4, Tyrosyl-tRNA synthetase, putative (Trypanosoma cruzi (strain CL Brener)) (UniProt Q4DSP6); assay: Trypanosoma cruzi tyrosyl tRNA synthetase (TcYRS) _High Tyrosine SOP; type: functional; conditions: 30 µM; note: in the data most compounds retested in dose-response had high values
T4 sequence (whole entry): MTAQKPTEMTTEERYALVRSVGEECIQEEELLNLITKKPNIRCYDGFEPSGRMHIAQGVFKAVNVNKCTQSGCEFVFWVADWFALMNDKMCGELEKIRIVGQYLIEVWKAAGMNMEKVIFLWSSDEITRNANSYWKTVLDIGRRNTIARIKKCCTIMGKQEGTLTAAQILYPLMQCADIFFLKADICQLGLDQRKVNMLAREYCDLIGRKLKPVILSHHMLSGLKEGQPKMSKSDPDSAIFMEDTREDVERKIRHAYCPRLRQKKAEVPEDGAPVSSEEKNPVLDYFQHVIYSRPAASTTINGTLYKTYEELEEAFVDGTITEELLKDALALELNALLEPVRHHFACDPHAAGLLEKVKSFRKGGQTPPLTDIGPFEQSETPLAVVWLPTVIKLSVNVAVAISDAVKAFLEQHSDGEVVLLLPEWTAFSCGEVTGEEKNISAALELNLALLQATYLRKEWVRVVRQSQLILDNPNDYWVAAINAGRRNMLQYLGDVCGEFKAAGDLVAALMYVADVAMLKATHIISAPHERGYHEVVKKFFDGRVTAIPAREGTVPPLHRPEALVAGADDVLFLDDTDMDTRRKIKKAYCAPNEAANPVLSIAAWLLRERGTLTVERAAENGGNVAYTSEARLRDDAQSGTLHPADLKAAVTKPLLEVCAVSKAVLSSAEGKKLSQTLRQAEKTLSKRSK

[8] = biological target: T4, Tyrosyl-tRNA synthetase, putative (Trypanosoma cruzi (strain CL Brener)); assay: Trypanosoma cruzi tyrosyl tRNA synthetase (TcYRS) SOP; type: functional; conditions: 30 µM
[9] = biological target: Chromo domain-containing protein 1 (Saccharomyces cerevisiae (strain ATCC 204508 / S288c) (Baker's yeast)) (UniProt P32657); assay: ScCHD-1 Enzyme Inhibition Assay; type: functional; conditions: 30 µM; note: in the data most compounds retested in dose-response had high values
Chain of Chromo domain-containing protein 1 (Saccharomyces cerevisiae (strain ATCC 204508 / S288c) (Baker's yeast)) (P32657 whole entry, the tested form may be a part): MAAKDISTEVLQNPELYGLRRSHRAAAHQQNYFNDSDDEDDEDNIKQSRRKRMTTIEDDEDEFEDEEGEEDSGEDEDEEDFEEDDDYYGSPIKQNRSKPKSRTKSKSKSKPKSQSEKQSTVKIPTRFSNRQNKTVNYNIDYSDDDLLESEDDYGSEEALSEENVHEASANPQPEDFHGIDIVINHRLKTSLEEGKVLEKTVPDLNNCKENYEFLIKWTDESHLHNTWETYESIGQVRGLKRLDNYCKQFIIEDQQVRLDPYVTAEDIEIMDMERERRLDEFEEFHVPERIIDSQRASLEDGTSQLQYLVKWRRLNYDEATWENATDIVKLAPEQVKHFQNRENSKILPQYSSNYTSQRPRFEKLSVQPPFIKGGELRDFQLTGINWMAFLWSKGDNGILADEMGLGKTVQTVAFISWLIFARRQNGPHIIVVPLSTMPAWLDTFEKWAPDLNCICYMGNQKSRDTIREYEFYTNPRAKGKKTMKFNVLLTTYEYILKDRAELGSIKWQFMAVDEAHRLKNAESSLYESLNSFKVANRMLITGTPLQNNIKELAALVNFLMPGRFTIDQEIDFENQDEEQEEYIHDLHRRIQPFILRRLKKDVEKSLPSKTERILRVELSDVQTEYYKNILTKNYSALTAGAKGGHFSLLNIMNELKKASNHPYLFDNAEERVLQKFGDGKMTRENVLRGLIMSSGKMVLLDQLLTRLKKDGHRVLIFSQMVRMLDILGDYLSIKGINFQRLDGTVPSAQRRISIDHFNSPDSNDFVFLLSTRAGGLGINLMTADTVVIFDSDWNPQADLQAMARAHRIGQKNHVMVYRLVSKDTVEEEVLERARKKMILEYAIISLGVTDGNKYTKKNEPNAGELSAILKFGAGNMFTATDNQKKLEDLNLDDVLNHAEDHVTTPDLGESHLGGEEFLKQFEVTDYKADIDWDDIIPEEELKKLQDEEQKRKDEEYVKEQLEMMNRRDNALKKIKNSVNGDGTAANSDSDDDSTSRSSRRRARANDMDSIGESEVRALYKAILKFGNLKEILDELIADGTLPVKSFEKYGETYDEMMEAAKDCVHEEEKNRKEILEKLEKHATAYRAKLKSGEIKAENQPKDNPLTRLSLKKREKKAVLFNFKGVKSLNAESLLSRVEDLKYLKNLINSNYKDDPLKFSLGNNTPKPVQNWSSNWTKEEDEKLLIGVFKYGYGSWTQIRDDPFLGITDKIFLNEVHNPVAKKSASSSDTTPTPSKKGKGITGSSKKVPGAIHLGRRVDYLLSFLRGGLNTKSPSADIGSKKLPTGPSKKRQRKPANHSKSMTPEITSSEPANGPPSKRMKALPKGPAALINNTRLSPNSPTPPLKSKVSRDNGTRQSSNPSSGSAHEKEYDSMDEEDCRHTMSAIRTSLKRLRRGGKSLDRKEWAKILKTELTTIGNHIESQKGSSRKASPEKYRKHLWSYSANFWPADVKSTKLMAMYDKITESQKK

SMILES	Percent Effect [1] [%]	Percent Effect [2] [%]	Percent Effect [3] [%]	Percent Effect [4] [%]	Percent Effect (Trypanosoma cruzi) [%]	Percent Effect [5] [%]	Percent Effect [6] [%]	Percent Effect (Homo sapiens) [%]	Percent Effect [7] [%]	Percent Effect [8] [%]	Percent Effect [9] [%]
COc1ccc(C2CCCN2C(=O)c2cc3c([nH]c2=O)CCC3)cc1 (stereo not given)	-6.57	5.41	2.86	-3.27	-2.73	4.58	17.5	-1.92	11.9	8.54	-6.14
Cc1cc(C(=O)N2CCCCC2C)ccc1NCC(=O)N1CCOCC1 (stereo not given)	-3.46	18.2	9.95	-0.936	8.8	5.69	15.5	29.1	-2.91	24.4	-5.86
COCC(O)CN(C)C(=O)NC1CCN(Cc2ccccn2)CC1 (stereo not given)	-2.64	28.6	-7.26	1.62	4.31	-2.85	15.4	7.67	5.83	24.4	-8.51
Cc1csc2c(N3CCC(NCCCc4ccncc4)CC3)ncnc12	-0.362	2.6	5.76	17.7	-1.08	-1.38	6.49	-3.09	7.53	11.1	-2.5
O=C(c1ccn(-c2ccccc2Cl)n1)N1CCSCC1	-4.68	8.11	1.31	12.9	-6.55	1.74	3.69	20.1	0	11.1	-3.09
Cc1cc(C(=O)N2Cc3ccccc3OC3(CCOCC3)C2)nc(N)n1	-5.65	17.6	1.22	-2.77	0	-4.87	22.9	0.0795	2.15	14.3	-24
O=C(Nc1cc(F)ccc1OCC1CCCO1)c1ccc(O)nc1 (stereo not given)	-4.33	7.79	8.03	-2.88	8.91	-14.5	11.4	-5.06	3.81	14.1	-22.2
CCn1nc(CNC(=O)C2CC(=O)N(C3CCCC3)C2)c2ccccc21 (stereo not given)	-9.13	2.7	3.05	28.4	-1.74	-2.86	3.79	10.4	-0.529	2.44	-3.19
O=C(NCCc1ccncc1)C1CCN(Cc2ccco2)CC1	-7.38	-2.67	-2.38	-3.22	-6.52	-2.6	12.7	25.9	-1.64	1.24	-7.8
Cc1ccc(OCCNC(=O)C(C)n2cncn2)cc1 (stereo not given)	-1.61	15.2	7.61	-6.9	-9.91	0.38	11.1	35.3	-1.48	3.8	-3.56
CC(C)c1nccn1C1CCCN(C(=O)c2cccc3c2OCO3)C1 (stereo not given)	1.99	-46	-3.6	9.39	2.55	-5.61	2.16	9.02	2.46	11.1	-2.9
Cc1cc(=O)n2ncnc2n1CC(O)c1ccccc1Cl (stereo not given)	-0.278	7.89	6.81	-5.31	-6.52	-8.28	18.1	-6.46	3.19	7.79	-2.48
Cc1nc2c(c(N3CC=CC3)n1)CCN(Cc1ccoc1)CC2	-7.04	5.2	2.16	4.88	-1.87	1.38	9.65	-16.9	3.23	8.64	1.68
CCn1cnnc1C1CCN(C(=O)c2ccc(C(=O)OC)s2)CC1	-6.84	10.4	4.62	9.21	-4.87	-0.356	7.43	-6.83	4.85	12.2	-5.74
CCn1c(C)nnc1CN(C)C1CCN(CCn2cccn2)C1 (stereo not given)	-1.14	15.6	0.0585	-11.5	-0.686	-1.05	17.9	20.6	14.3	23.5	-17.4
CCOc1cc(C)nc(N2CCN(C(=O)c3ccnn3C)CC2)n1	-1.84	5.41	-0.273	4.02	3.62	-3.51	4.67	2.75	3.96	18.3	-3.83
NC(=O)CN1CCCN(C(=O)c2ccn(-c3cccc(F)c3)n2)CC1	-1.81	6.94	-1.98	-6	-3.01	2.21	10.3	-17.8	-1.05	5.13	-0.989
CC(C)COC(C)C(=O)NCc1ccc(N(C)C)cc1 (stereo not given)	-2.38	23.4	3.83	-18.6	2.06	-2.32	23.4	5.87	5.71	30.6	-26.1
Cc1cc(CN2CCCC2c2noc(C3CC3)n2)c2ccccc2n1 (stereo not given)	1.53	-16.2	-1.25	5.64	-1.39	9.8	-4.49	94.8	11.9	3.66	12.8
c1ccc(-c2noc(CNC3CCc4ncnn4C3)n2)nc1 (stereo not given)	-2.18	-5.41	-0.412	1.92	-4.74	1.66	-5.57	6.37	2.97	1.22	-1.02
